# PubChem BioAssay AID1220 (Sanford-Burnham Center for Chemical Genomics, 2008)
# Out of some 190,000 compounds screened, about 1,300 (0.68%) were called active. What follows is part of a selection rich in actives, with near analogues and random picks from the rest. Values without a mark were called inactive. Rule as the data show it: active = inhibition above about 50%; inactive = the rest.
# Target: Mannose-6-phosphate isomerase (Homo sapiens) (UniProt P34949)
# Assay: MPI inhibition at elevated mannose 6-phosphate – biochemical, fluorescence intensity, high mannose 6-phosphate, primary screen (AID 1220)
# Conditions: recombinant PMI enzyme, coupled fluorescence intensity; at 20 µM; stronger effect = higher value
# Sequence of Mannose-6-phosphate isomerase (Homo sapiens) (P34949 whole entry, looked up): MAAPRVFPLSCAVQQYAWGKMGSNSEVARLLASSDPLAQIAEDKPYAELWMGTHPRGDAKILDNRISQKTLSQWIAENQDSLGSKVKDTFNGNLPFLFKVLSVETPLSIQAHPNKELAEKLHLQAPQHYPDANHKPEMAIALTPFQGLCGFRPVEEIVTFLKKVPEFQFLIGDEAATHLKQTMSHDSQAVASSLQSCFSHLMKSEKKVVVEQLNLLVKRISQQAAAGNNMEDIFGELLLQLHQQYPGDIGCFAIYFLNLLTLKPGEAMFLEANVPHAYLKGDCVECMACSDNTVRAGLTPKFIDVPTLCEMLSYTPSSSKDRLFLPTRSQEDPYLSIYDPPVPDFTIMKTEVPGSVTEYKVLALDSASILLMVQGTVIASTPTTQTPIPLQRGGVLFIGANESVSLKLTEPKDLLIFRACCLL
row,SMILES,inhibition
1,COc1ccc2c(c1)Cc1sc(NC(=O)c3cccnc3)nc1-2,64.2% (active)
2,CC(C)c1ccc(C2CC(=O)N3CN(Cc4ccco4)CSC3=C2C#N)cc1 (stereo unspecified),76% (active)
3,O=C(CN1C(=O)C2C3CCC(C3)C2C1=O)NCc1ccco1 (stereo unspecified),6.5%
4,Cc1ccc(S(=O)(=O)Oc2ccc(C)cc2/C=N/N=C2\NC(=O)C(C)S2)cc1 (stereo unspecified),8.8%
5,COc1ccc(NC2CC(=O)N(C(C)C)C2=O)cc1 (stereo unspecified),8.8%
6,Cc1ccc(-n2cccc2/C=C2\C(=N)N3N=C(c4ccco4)SC3=NC2=O)cc1,-16.6%
7,Cc1nnc(SCc2ccc(F)cc2)n1NC/C=C/c1ccccc1,9.2%
8,CCCCS(=O)(=O)Nc1ccc(C)cn1,57.3% (active)
9,FC(F)(F)c1cccc(NC(=S)NC(c2ccccc2)c2ccccc2)c1,-5.4%
10,COc1ccc(NS(=O)(=O)c2cc(NC(=O)Cn3cnc4c3c(=O)n(C)c(=O)n4C)ccc2C)cc1,8.9%
11,COc1ccc(-c2nc(N3CCCC3)[nH]c(=O)c2C#N)cc1,-5.5%
12,Fc1ccc(CNC(=S)NC2CCCCC2)cc1,8.4%
13,COc1ccc(S(=O)(=O)N2CCCCC2)cc1NC(=S)Nc1cccc(Cl)c1C,7.7%
14,COc1ccc(C(=O)Nc2ccc3c(c2)OCCO3)cc1,-6.5%
15,Cc1ccc(S(=O)(=O)/N=C2\C(=O)c3ccccc3C([O-])=C2n2cc[n+](CCC(C)C)c2)cc1,50.4% (active)
16,O=C(NC1CC1)C1=C[C@H](c2csc3ccccc23)C[C@H](OCCCCO)O1,1.4%
17,COC(=O)C(N)Cc1ccc(O)cc1 (stereo unspecified),-2.8%
18,Cc1ccc(NC(=O)CCC(=O)N/N=C/c2cccs2)cc1,-0.5%
19,Cc1cc(S(=O)(=O)Nc2ccc(N(C)C)cc2)c(C)s1,10.9%
20,O=C(Oc1ccc2ccc(O)cc2c1)C1CCCCC1,55% (active)
21,Cc1ccc(NC(=O)c2cc(C)n(-c3ccccc3)c2C)cc1,9.3%

row,SMILES,inhibition
1,O=C(Oc1c(Cl)cc(Cl)c2cccnc12)c1cccs1,1.8%
2,O=C(CN(C(=O)CNS(=O)(=O)c1ccccc1)c1ccc2c(c1)OCCO2)NCc1ccco1,-2.1%
3,O=C(CNc1ccccc1)N/N=C/c1ccc([N+](=O)[O-])o1,8%
4,Cc1c(C(=O)NC(C)CCc2ccccc2)cccc1[N+](=O)[O-] (stereo unspecified),10.1%
5,CCC(C)(C)n1nnnc1C(c1ccncc1)N1CCC(C)CC1 (stereo unspecified),-5.6%
6,O=C(COC(=O)c1cc(S(=O)(=O)N2CCOCC2)cs1)c1ccccc1,11.5%
7,Cc1cc(C)nc(N2N=C(c3ccccc3)CC2=O)n1,26.8%
8,Cc1cccc(NC2SC(=O)NC2=O)c1 (stereo unspecified),0.9%
9,CNC(=S)Nc1ccc2nc(C)c(C)nc2c1,38%
10,Cc1cc2ccccn2c1C(=O)c1ccc(Cl)c([N+](=O)[O-])c1,3.4%
11,Cc1ccc(-c2nc(C)sc2CC(=O)OCC(=O)Nc2cccc([N+](=O)[O-])c2)cc1,-5.6%
12,CC(C)n1nnnc1SCC(=O)NCc1ccc2c(c1)OCO2,-4.5%
13,CC(=C/c1ccco1)/C=N/NC(=O)c1nnn(-c2nonc2N)c1CN(C)C,59.6% (active)
14,Cc1ccc2cc(S(=O)(=O)NCCCN3CCOCC3)ccc2c1,4.1%
15,Cc1ccc(-c2nc(N)sc2-c2ccc(C)cc2)cc1,13.6%
16,Cc1cc(N2CCN(C)CC2)nc2ccc(NC(=S)N3CCN(c4ccc(Cl)cc4)CC3)cc12,41.7%
17,FCCCOc1ccc(-c2nccc(-c3ccc(Br)cc3)n2)cc1,8.4%
18,COc1cc(/C=C2\CCc3ccccc3C2=O)cc(OC)c1OC,23.9%
19,COc1ccc(N2C(=O)/C(=C\c3ccco3)N=C2SCC(=O)N(C(C)C)C(C)C)cc1Cl,2.5%
20,CC(=O)Nc1ccc(S(=O)(=O)N2CCN(C(=O)N3CCOCC3)CC2)cc1,1.8%
21,NC(=O)C1=C[C@@H](c2ccc(C(F)(F)F)cc2)C[C@@H](OCc2ccc(CO)cc2)O1,61.6% (active)

row,SMILES,inhibition
1,COc1ccc(CNS(=O)(=O)NCc2ccc(OC)c(OC)c2)cc1,-3.8%
2,COc1ccc(CCNC(=O)CSc2nc3ccccc3o2)cc1,1.3%
3,Cc1nn(-c2ccccc2)c2[nH]c(=O)c(CNCc3ccc4c(c3)OCO4)cc12,2.9%
4,O=C(Nc1nc(-c2ccc(Cl)cc2Cl)cs1)c1ccc(OCC2CCCO2)cc1 (stereo unspecified),11.1%
5,Cc1onc(-c2ccccc2)c1C(=O)N1CCN(C(=O)c2ccco2)CC1,2%
6,CN(C(=O)c1cccnc1)c1nnc(-c2ccccn2)s1,2%
7,COc1cc(CN2CCN(c3ccccc3F)CC2)cc(OC)c1O,24.9%
8,O=C(Nc1cccc(N=Cc2cc(Cl)cc(Br)c2O)c1)c1ccco1,44.4%
9,COc1cc(OC)cc(-c2nc(-c3cccs3)no2)c1,10.1%
10,COc1ccc2c(c1)O[C@H](c1ccc3c(c1)OCO3)[C@@H](O)C2=O,-2.7%
11,Cc1nnc(SCc2nnc(-c3cccs3)o2)n1Cc1ccccc1,-7.3%
12,O=C1/C(=C\c2ccco2)SC(=S)N1c1ccccc1,51.3% (active)
13,COc1ccc(OCC(=O)N2CCN(c3cccc(C(F)(F)F)c3)CC2)cc1,15.4%
14,CC(C)C(c1nnnn1Cc1ccc(F)cc1)N1CCSCC1 (stereo unspecified),4.6%
15,Cc1ccc2cccnc2c1N,70.5% (active)
16,O=C(CN1C2CCCC1CC(NC(=O)c1ccccc1)C2)Nc1nccs1 (stereo unspecified),-12.4%
17,O=c1c2c(-c3ccc([N+](=O)[O-])cc3)csc2nc2n1CCC2,28.9%
18,CN(CP(=O)(O)CCc1ccccc1)S(C)(=O)=O,3.2%
19,Cc1ccc(C2NC(=O)NC(O)(C(F)(F)F)C2C(=O)c2ccccc2)o1 (stereo unspecified),-19.5%
